Drawing on PubChem BioAssay (Tox21), this text covers Potency and fluorescence, % of triamterene for 40 molecules.

A number with no mark means an inactive call. Where a call stands in place of a potency, no number is given. Active and inactive are the calls of the source. Calls follow the shape of the dose curve; as a rule, active = well fitted curve in the direction sought with a large enough effect in the repeat runs; inconclusive = weak or mixed curves; inactive = flat fitted curve, though single readings scatter.

The experiment is described as follows: qHTS assay to test for compound auto fluorescence at 460 nm (blue) in HEK293 cells (AID 720678). To be noted: blue autofluorescence 405/460 nm; series mostly up to 91.3 µM. The source says: National Center for Advancing Translational Sciences [NCATS]
NIH Chemical Genomics Center [NCGC]
U.S. Environmental Protection Agency [EPA]
National Institutes of Environmental Health Sciences [NIEHS]
National Toxicology Program [NTP]
U.S. Food and Drug Administration [FDA]
Compound auto fluorescence often interferes with screening of the compound library against various biological targets and signaling pathways. Some of these compounds may have fluorophoric properties. Such properties may interfere with the assay outputs resulting in false positives and/or negatives. To decrease such complications and ensure the compound activities are relevant in terms of biological response, the Tox21 10K compound library was screened for auto fluorescence.
From the fluorophores used as reporter signals in our screening assays, the auto fluorescence equivalencies of compounds against three fluorophores have been evaluated: Triamterene, Fluorescein and Rose Bengal sodium for blue, green and red fluorescence, respectively. The fluorescence intensities were measured using Excitation/Emission wavelengths at 405/460nm, 485/535nm and 540/590nm for blue, green and red labels, respectively. This assay includes the blue fluorescence data.
Tox21 Assay Protocol Summary:
2,000 HEK293 cells in 5 uL of culture medium containing 10% dialyzed FBS per well were dispensed into black wall/clear bottom 1536-well plates using a Multidrop Combi Dispenser (Thermo Scientific). The assay plates were incubated for 4-5 hr at 37C to allow cell attachment to the well bottom, followed by the transfer of 23 nL compound or DMSO vehicle by a pintool work station (Kalypsys, San Diego, CA). After the assay plates were incubated overnight at 37C and 5% CO2, fluorescence intensities in the assay plates were measured by an Envision (PerkinElmer, Shelton, CT) plate reader using three labels for measuring blue, green and red fluorescence at […] 460, 535 and 590nm respectively.
Background: qHTS replaces the single test concentration by a dilution series.
With `O=C1C(c2[nH]c3ccc(S(=O)(=O)O)cc3c2O)=Nc2ccc(S(=O)(=O)O)cc21`, the Potency entry was “inactive”.

With `CCC(CC)C(C)CCOC(C)=O` (stereo not given), the Potency entry was “inactive”.

Consider `Cc1cc(C(C)(C)C)cc(C)c1CC1=NCCN1`, for which the fluorescence, % of triamterene was -0.0052% [at 18.6 µM].

On to `O=C(O)CCN(C1(C(=O)NO)CCCC1)S(=O)(=O)c1ccc(Oc2ccc(F)cc2)cc1`, for which the Potency result was “inactive”.

Consider `CCC(CC)(CC(=O)Nc1cccc(/C=C/c2nc(C3CCC3)cs2)c1)C(=O)O`, for which the Potency entry is “inactive”.

As to `C=CC(=O)OCCOC(=O)C=C`, the Potency entry was “inactive”.

Turning to `CCn1c2ccccc2c2cc([N+](=O)[O-])ccc21`, the Potency entry was “inactive”.

Turning to `COc1cc(C)ccc1O`, the Potency entry is “inactive”.

Take `Nc1ccc(NCCO)c([N+](=O)[O-])c1`: the Potency entry was “inactive”.

`COc1cc(S(=O)(=O)O)c(C)cc1N=Nc1c(O)ccc2cc(S(=O)(=O)O)ccc12`: the Potency result was “inactive”.

For the molecule `O=c1c(O)c(-c2ccc(O)cc2O)oc2cc(O)cc(O)c12`, the Potency result was “inactive”.

Take `CCN(CC)C(=O)c1cc(S(=O)(=O)Cc2ccccc2)c(N2CCC(c3ccccc3)CC2)cc1N(CC)CCN(C)C`: the Potency entry was “inactive”.

Consider `CCCCN(CCCC)CC(O)c1cc(Cl)cc2c1-c1ccc(Cl)cc1/C2=C/c1ccc(Cl)cc1` (stereo not given), for which the Potency result was “inactive”.

For `CCCCCC/C=C\CCCCCCCC(=O)O`, the Potency entry is “inactive”.

As to `O=C1c2ccccc2C(=O)N1SC1CCCCC1`, the Potency result was “inactive”.

Take `CN(C)C(=O)COC(=O)Cc1ccc(OC(=O)c2ccc(N=C(N)N)cc2)cc1`: the Potency entry was “inactive”.

For the molecule `O=c1[nH]c2ccccc2n1CCCN1CCN(C(c2ccccc2)c2ccccc2)CC1`, the Potency result was “inactive”.

On to `C=CCCC(=O)/C=C/C1C(C)=CCCC1(C)C` (stereo not given), for which the Potency result is “inactive”.

As for `CN1CCC[C@@H]1CCO[C@](C)(c1ccccc1)c1ccc(Cl)cc1`, the Potency result is “inactive”.

On to `O=C(O)c1cc(-c2ccc(F)cc2F)ccc1O`, for which the fluorescence, % of triamterene was -0.0352% [at 18.6 µM].

As to `CC(N=C(NC#N)Nc1ccncc1)C(C)(C)C` (stereo not given), the Potency result was “inactive”.

On to `COC(=O)Nc1nc2ccc(C(=O)c3ccccc3)cc2[nH]1`, for which the fluorescence, % of triamterene was 0.0612% [at 18.6 µM].

In the case of `CCC(=O)OC(=O)CC`, the Potency result was “inactive”.

With `CCC(C)n1ncn(-c2ccc(N3CCN(c4ccc(OC[C@H]5CO[C@](Cn6cncn6)(c6ccc(Cl)cc6Cl)O5)cc4)CC3)cc2)c1=O` (stereo not given in full), the Potency result is “inactive”.

Regarding `COc1cc2nc(N3CCN(C(=O)c4ccco4)CC3)nc(N)c2cc1OC`, the Potency entry is “inactive”.

For the molecule `COC(=O)c1ccccc1C`, the Potency result is “inactive”.

Take `c1cnccn1`: the Potency entry is “inactive”.

`COc1ccc(NC(=O)CC(C)=O)cc1`: the Potency entry was “inactive”.

For the molecule `CC1(C)CC(O)CC(C)(C)N1`, the Potency entry was “inactive”.

Consider `O=C1OC2(c3ccc(O)cc3Oc3cc(O)ccc32)c2ccc(N=C=S)cc21`, for which the Potency result is “inactive”.

For `C1CCC(SSC2CCCCC2)CC1`, the Potency result is “inactive”.

Take `Clc1nnc(Cl)c2ccccc12`: the Potency result was “inactive”.

On to `Cc1c2ccccc2c(C)c2c1ccc1ccccc12`, for which the Potency result is “inactive”.

As for `Cc1ccc(-c2ccccc2)cc1`, the Potency entry was “inactive”.

Regarding `c1ccsc1`, the Potency entry was “inactive”.

As for `Cc1ccc(O)c(N)c1`, the Potency result is “inactive”.

Regarding `C=C(CC)C(=O)c1ccc(OCC(=O)O)c(Cl)c1Cl`, the Potency result was “inactive”.

With `S=C([S-])NCCNC(=S)[S-].S=C([S-])NCCNC(=S)[S-].[Mn+2].[Zn+2]`, the Potency entry was “inactive”.

Take `c1ccc(C(O[C@@H]2CCCN(CCc3ccc4c(c3)OCO4)C2)c2ccccc2)cc1`: the Potency result is “inactive”.

Take `CC(C)(C)C1CCC(=O)CC1`: the Potency result was “inactive”.
